PubChem BioAssay (EPA / NIEHS)
Calls of active or inactive are those of the source. How the source made its calls: active means hit-call score of the fitted dose curve at least 0.9, where 1 is the maximum; inactive means score below 0.9.

Read-out: 3-Hydroxy-3-Methylglutaryl-CoA Synthase 2 (HMGCS2), HMGCS2 (gene 3158)
Assay: LTEA_HepaRG_HMGCS2: Life Technologies and Expression Analysis (LTEA) Assay for 3-Hydroxy-3-Methylglutaryl-CoA Synthase 2 (HMGCS2) using HepaRG (AID 2283504)
Settings: mRNA level, 48 h; actives raise or lower the signal
Experimental: LTEA_HepaRG is a cell based, multiplexed-readout assay that uses HepaRG, a human liver cell line, with measurements taken at 48 hours after chemical dosing on a 96-well plate.LTEA_HepaRG_HMGCS2 is one of 102 assay component(s) measured in the LTEA HepaRG cell culture assay. It is a marker of Steatosis.Data from the assay component LTEA_HepaRG_HMGCS2 was analyzed into 1 endpoint. This assay endpoint, LTEA_HepaRG_HMGCS2, was analyzed with bidirectional fitting relative to DMSO as the negative control and baseline of activity. Using a type of inducible reporter, measures of mRNA induction for gain or loss-of-signal activity can be used to understand regulation of transcription factor activity. To generalize the intended target to other relatable targets, this assay endpoint is annotated to the lyase intended target family, where the subfamily is HMG-CoA synthase.
A total of 1060 chemcials from the ToxCast library were tested in eight-point concentration-response experiments. Cell culture and cytotoxicity assays were conducted at Thermo Fisher Scientific's Custom Services facility (Madison, WI). A single lot of human HepaRG cells (Thermo Fisher Scientific, Frederick, MD) was used for the cell culture experiments. 96-well format collagen type I coated plates of human HepaRG cells were prepared using established methods. Briefly, cryopreserved HepaRG cells were thawed, plated at a density of approximately 100,000 cells/well in HepaRG Thaw, Plate, and General Purpose media (HPRG770, Thermo Fisher Scientific), and incubated for 48 hours. 0.5% DMSO was selected as vehicle control to balance the requisite need of DMSO in HepaRG cultures to maintain differentiation (for example, baseline metabolism, proportions of hepatocytes vs. cholangiocytes), while enabling further hepatic receptor pathway activation (for example, PXR and CAR) in response to chemical exposure. 48 hours after plating, the culture medium was replaced with HepaRG Serum-Free Incudtion Media. Cells were exposed to each test chemical in duplicate and maintained in CO2 incubators for another 48 hours. Chemical plates were thawed to room temperature and 200x concentrations of treatment groups were prepared. 8-point conentration-reponse curves were made with the highest exposure at 100 uM, followed by half-log dilutions, all in 0.5% DMSO. Each test plate contained variouse controls, induction positive controls (1mM phenobarbital), cytotoxicity positive controls ([…] aflatoxin B1), vehicle controls (0.5% DMSO), and total lysis controls (0.5% DMSO). Cell morphology images were taken using an Essen IncuCyte FLR automated microscope, with six 96-well plates imaged in about 24 minutes. Images were captured and exported and JPEG files. Spent culture media was transfered to black-well plates for the LDH assay, and remaining media was sorted at -80 C for later use. Cells were treated with RLT buffer and frozen until shipped for gene expression analysis. Total RNA was isolated from the cell suspension in 75 uL of Buffer RLT (Qiagen, Germantown, MD 20874) by Quintiles/Expression Analysis (Durham, NC) using a custom isolation procedure. Total RNA from each plate well was transferred to a preamplification plate. Fluidigm's 96.96 Dynamic ArrayTM (Fluidigm, Amsterdam, the Netherlands) technology was used for gene expression analyses by quantitative reverse transcription polymerase chain reaction (qRT-PCR, performed by Quintiles/Expression Analysis, Durham, NC)89. Standard TaqManTM Assays (Applied Biosystems/ThermoFisher Scientific, Foster City, CA) were used to assess the expression of 93 genes selected based on their selectivity and sensitivity to important hepatic receptors known to be modulated by environmental chemicals; importance in human hepatocyte functionality; and hepatotoxicity. […]

| Structure (SMILES) | outcome | AC50 |
| --- | --- | --- |
| CCOc1nc(F)cc2nc(S(=O)(=O)Nc3c(Cl)cccc3Cl)nn12 | inactive |  |
| COC(=O)c1c(C(F)F)nc(C(F)(F)F)c(C2=NCCS2)c1CC(C)C | inactive |  |
| CCCCC(C#N)(Cn1cncn1)c1ccc(Cl)cc1 (stereo not given) |  | 78.1 µM (active) |
| COCC(=O)N(c1c(C)cccc1C)C(C)C(=O)OC (stereo not given) | inactive |  |
| Cn1c(-c2ccccc2)cc(-c2ccccc2)[n+]1C |  | 35 µM (active) |
| CC(C)NC(=O)N1CC(=O)N(c2cc(Cl)cc(Cl)c2)C1=O |  | 13.2 µM (active) |
| CC1(C)CON(Cc2ccccc2Cl)C1=O | inactive |  |
| OC(c1ccc(Cl)cc1)(c1ccc(Cl)cc1)C(Cl)(Cl)Cl |  | 80.1 µM (active) |
| CC(C)=CC1C(C(=O)OCc2coc(Cc3ccccc3)c2)C1(C)C (stereo not given) | inactive |  |
| CC(C)(C)C(=O)C(Oc1ccc(Cl)cc1)n1cncn1 (stereo not given) | inactive |  |
| Nc1c(Cl)c(Cl)nc(C(=O)O)c1Cl | inactive |  |
| CCSC(=O)N1CCCCCC1 | inactive |  |
| COC(=O)NC(=S)Nc1ccccc1NC(=S)NC(=O)OC | inactive |  |
| CC(C)Oc1cccc(NC(=O)c2ccccc2C(F)(F)F)c1 | inactive |  |
| CCC(C)n1c(=O)[nH]c(C)c(Br)c1=O (stereo not given) |  | 29.2 µM (active) |
| O=c1n(Cl)c(=O)n(Cl)c(=O)n1Cl | inactive |  |
| C=CCOC(=O)C(C)(C)OC(=O)c1cc(-n2c(=O)cc(C(F)(F)F)n(C)c2=O)ccc1Cl | inactive |  |
| CN=C=S | inactive |  |
| O=C1C2CC=CCC2C(=O)N1SC(Cl)(Cl)Cl (stereo not given) | inactive |  |
| Cc1c(COC(=O)[C@@H]2[C@H](/C=C(\Cl)C(F)(F)F)C2(C)C)cccc1-c1ccccc1 | inactive |  |

| Structure (SMILES) | outcome | AC50 |
| --- | --- | --- |
| O=P(O)(O)CCCl | inactive |  |
| CNC(=O)N(C)c1nnc(C(C)(C)C)s1 | inactive |  |
| CCNC(=O)NC(=O)C(C#N)=NOC |  | 50 µM (active) |
| COCc1cnc(C2=NC(C)(C(C)C)C(=O)N2)c(C(=O)O)c1 (stereo not given) | inactive |  |
| Cc1cc(C)nc(Nc2ccccc2)n1 | inactive |  |
| N#Cc1c(Cl)cccc1Cl | inactive |  |
| CCOP(=S)(OCC)Oc1nc(Cl)n(C(C)C)n1 |  | 17.2 µM (active) |
| Nc1c(Cl)c(F)nc(OCC(=O)O)c1Cl | inactive |  |
| COC(=O)N(C(=O)N1CO[C@@]2(C(=O)OC)Cc3cc(Cl)ccc3C2=N1)c1ccc(OC(F)(F)F)cc1 |  | 40 µM (active) |
| CS(=O)(=O)c1cc(C(F)(F)F)ccc1C(=O)c1cnoc1C1CC1 | inactive |  |
| COc1cc(Cl)c(OC)cc1Cl | inactive |  |
| CC(C)N1C(=O)c2ccccc2NS1(=O)=O | inactive |  |
| COP(=O)(OC)O/C(C)=C/C(=O)N(C)C | inactive |  |
| CCNP(=S)(OC)O/C(C)=C/C(=O)OC(C)C (stereo not given) |  | 25.8 µM (active) |
| Clc1nc(Cl)nc(Nc2ccccc2Cl)n1 | inactive |  |
| O=C(O)c1c(Cl)ccc2cc(Cl)cnc12 | inactive |  |
| CC(C)N1C(=O)N(c2ccccc2)CSC1=NC(C)(C)C |  | 75.5 µM (active) |
| CS(=O)(=O)c1ccc(C(=O)C2C(=O)CCCC2=O)c([N+](=O)[O-])c1 | inactive |  |
| CCN(CC)c1nc(C)cc(OP(=S)(OC)OC)n1 | inactive |  |
| CCOc1nc(C(Cl)(Cl)Cl)ns1 | inactive |  |
